Bioassay records as filed in PubChem.
NS1 function inh – qHTS Assay for Inhibitors of Influenza NS1 Protein Function. Potency, µM (doses to about 46.1 µM), for the others: at the highest dose activity, positive = more growth. 270,000 tested, 0.4% active; calls by dose curve; further: potency means the concentration at half of the fitted maximal effect; actives are rising curves; nearly all actives have a fitted effect of over 50% in size
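In this qHTS, NS1 from influenza A is expressed in budding yeast, where it slows growth. Cells are switched from glucose to 2% galactose medium (pH 6.0, -URA), treated with compound, and growth recovery is read at OD600.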
Sm TGR block – qHTS Assay for the Inhibitors of Schistosoma Mansoni Peroxiredoxins. 360,000 tested, 3% active. purified TGR, DTNB reduction, TNB absorbance 405 nm. Schistosoma mansoni thioredoxin glutathione reductase (TGR), Q962Y6. Potency, µM (doses to about 114 µM), for the others: top-dose activity change, negative = inhibition, most hits filed as inhibitors; further: potency means the concentration at half of the fitted maximal effect; on the % scale 0 is the no-effect control and ±100 the full control effect; nearly all actives have a fitted effect of over 60% in size
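First, TGR (20 nM dispensed) and NADPH were mixed with compound. Second, a 15 min room-temperature incubation followed. Third, further NADPH and then DTNB were added to start the reaction. Finally, TNB absorbance was monitored kinetically.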
Pf growth 96h – Primary qHTS for delayed death inhibitors of the malarial parasite plastid, 96 hour incubation; P. falciparum luciferase reporter growth, 96 h; Potency, µM (top dose mostly 28.7 µM), for the others: at the highest dose activity change, negative = inhibition, hits mostly inhibitors; 320,000 tested, 6.9% active; AID 504834, 2011; further: potency means the concentration at half of the fitted maximal effect; on the % scale 0 is the no-effect control and ±100 the full control effect
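Cell-based qHTS: luciferase-tagged P. falciparum in erythrocytes (2% hematocrit, 0.05% parasitemia final) incubated with compounds for 96 hours, 37 C, 5% CO2; luciferase detection reagent then added and luminescence measured.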
Cycloheximide cs – Cycloheximide Counterscreen for Small Molecule Inhibitors of Shiga Toxin. 300,000 tested, 12% active. AID 2314, 2010. max response, %. cell reporter, cycloheximide protein synthesis inhibition counterscreen; in the data active means max response mostly above about 13%, no sharp cut-off; inactive means mostly below about 14%; further: read at 38.3 µM for the half of the compounds with a filed dose; 0% is about no effect
Shiga toxin inh – A qHTS for Small Molecule Inhibitors of Shiga Toxin | Vero cells, Shiga toxin protein synthesis inhibition reporter | inhibition, % at 38.7 µM | 290,000 tested, 9.2% active; in the data active means inhibition mostly above about 28%, no sharp cut-off; inactive means mostly below about 43%; further: 0% is about no effect
Pf growth 48h – Primary qHTS for delayed death inhibitors of the malarial parasite plastid, 48 hour incubation; P. falciparum luciferase growth in erythrocytes, 48 h; Potency, µM (titrated, usually from 28.7 µM), for the others: top-dose activity change, negative = inhibition, usual class: inhibitors; 310,000 tested, 5.9% active; further: potency means the concentration at half of the fitted maximal effect; on the % scale 0 is the no-effect control and ±100 the full control effect
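Read-out is firefly luciferase luminescence from an integrated reporter in P. falciparum, so falling signal marks reduced parasite growth. Infected erythrocytes were at 2% hematocrit and 0.1% parasitemia (final) in Albumax-supplemented RPMI 1640.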
* hit, by the source's call; i = inactive; ? = inconclusive; · = no result given; [ ] = remark or other dose. A selection: hits, their analogues and other compounds. The true share with any hit is near 21%. Unless noted, the call rests on the fitted dose curve; in most records, active means well fitted curve in the direction sought with a large enough effect; inconclusive means small, poorly fitted or top-dose-only effect, or another doubt; inactive means no such curve, though single readings can be large; an effect the other way counts as inactive or inconclusive.

SMILES	NS1 function inh	Sm TGR block	Pf growth 96h	Cycloheximide cs	Shiga toxin inh	Pf growth 48h
Cc1cc(C)c2oc(-c3cccc(NC(=O)c4cc5ccccc5o4)c3)nc2c1	·	7%	·	·	·	·
O=C(COCc1cc(-c2ccc3c(c2)OCO3)on1)Nc1cccnc1Cl	-11%	3%	?	25*	29	43%
COC(=O)C1=C(c2ccc(C(C)=O)cc2)C[C@@H]2CC[C@H]1N2C(=O)NCc1ccc2c(c1)OCO2	·	-16%	3.3µM*	·	·	12µM*
Cn1c(=O)c(C(=O)CN2CCc3ccccc32)c(N)n(Cc2ccccc2)c1=O	23%	3%	8.3µM*	-1	-10	12µM*
COc1ccc(NC(=O)CCNC(=O)Cn2ccc3ccccc3c2=O)cc1Cl	9%	-4%	-17%	0	25	3%
Cc1cccc(NC(=O)CCn2nc(C)c3c(C)n(-c4ccccc4)nc3c2=O)c1C	·	-2%	·	·	·	·
Cc1ccc(CS/C(Nc2ccccc2C)=C(\C#N)C(=O)NCc2ccco2)c(C)c1	2%	-6%	15%	66*	91*	2.3µM*
Cc1cc(C(=O)Nc2ccc(N3CCCC3)c(Cl)c2)ccc1[N+](=O)[O-]	6%	5%	9.3µM*	47*	31*	8%
Cc1cc(C)nc(Oc2ccc(Br)cc2)n1	5%	8%	28%	3	-1	46%
CCc1nnc(NC(=O)c2ccc(S(=O)(=O)N3CCCc4ccccc43)cc2)o1	-85%	-7%	·	2	-8	7.4µM*
O=c1c(-c2ccc(O)cc2)coc2cc(O)ccc12	-8%	·	·	·	·	·
Cc1ccc(NC(=O)N2CCc3ccccc32)cc1	-6%	0%	i	21*	20	406%
COc1cccc(NC(=S)N2CCC(c3ccc(C)cc3)C2)c1 (stereo not drawn)	0%	5%	12%	30*	82*	18%
C/C(CCc1ccc2c(c1)OCO2)=N\NC(=O)c1ccc(C)cc1C	3%	12%	25%	39*	77*	26%
O=C(O)C[SH+]CC(=O)O.O=C(O)C[SH+]CC(=O)O.[Cu]	-3%	·	·	·	·	·
CCc1cc(/C(Cc2csc(C)n2)=N/O)c(O)cc1O	4%	10%	·	-2	-24	5%
COc1ccc(C(=O)Sc2ccc(C)cc2)cc1OC	-26%	2%	?	34*	77*	-21%
Cc1ccccc1CC(=O)Nc1ccc(C(=O)N2CCCC2)cc1	6%	8%	10%	25*	46	-5%
COCCNc1nc2c(c(=O)n(Cc3ccc(OC)cc3)c(=O)n2C)n1C	-47%	-24%	29%	3	-16	-24%
Cc1ccc(S(=O)(=O)Cc2ccc(C(=O)NC3CCCCCC3)o2)cc1	-16%	-8%	?	-2	-8	8%
CC(C)CCC(C)NC(=O)Cc1ccc(S(=O)(=O)N2CCOCC2)s1 (stereo not drawn)	6%	4%	-9%	-2	-9	?
O=C(c1ccc2ncsc2c1)N1CCCCC1	?	-1%	-12%	2	-20	15%
Cc1ccc(NC(=O)C(c2ccccc2)c2ccccc2)nc1	-60%	-1%	?	-3	8	13%
CC(=O)c1cccc(NC(=O)c2ccc(-n3c(C)nnc3C)cc2)c1	·	-2%	·	·	·	·
CCOC(=O)c1cccc(NC(=O)NCc2cccn2Cc2ccccc2)c1	·	-11%	·	·	·	·
SMILES	NS1 function inh	Sm TGR block	Pf growth 96h	Cycloheximide cs	Shiga toxin inh	Pf growth 48h
Nc1c(C(=O)NCc2ccco2)c2nc3ccccc3nc2n1CCc1ccccc1F	15%	25µM*	·	12	-5	10µM*
COc1ccc(C(C)(C)C)cc1NC(=O)c1ccc2ncsc2c1	-9%	-1%	?	27*	72*	20%
Cc1ccnc(N2C(=O)c3cccc4c([N+](=O)[O-])ccc(c34)C2=O)c1	-35%	-21%	-13%	-1	-6	0%
N/C(Cc1cccs1)=N\OC(=O)COc1ccccc1	-4%	-2%	?	22*	33	·
O=C1CC2(CCN(C(=O)C3CC(=O)N(c4ccccc4)C3)CC2)Oc2ccccc21 (stereo not drawn)	·	0%	9.3µM*	·	·	?
Cc1cc(C)n(-c2nc3ccccc3c(=O)n2OCc2ccc(Cl)cc2)n1	-10%	-1%	?	1	11	?
Cc1cccc(C(=O)NC(=S)Nc2ccc(S(=O)(=O)N3CCN(C)CC3)cc2)c1	-1%	?	·	10	-5	-28%
Cc1ccc(NC(=O)c2c(C)oc3ccc(O)c(CN(C)Cc4ccccc4)c23)c(C)c1	·	13%	·	·	·	·
O=C(O)c1ccccc1C(=O)c1ccc(-c2ccccc2)cc1	-4%	-6%	?	44*	92*	22%
O=[N+]([O-])c1ccccc1/C=N/OCc1ccccc1	-23%	-10%	108%	31*	104*	106%
Cc1ccc(CSc2nc3c(c(N(C)C)n2)CCCC3)cc1	-55%	-4%	?	6	5	13µM*
CCOc1ccc2[nH]c3c(NCCc4ccc(OC)c(OC)c4)ncnc3c2c1	-3%	-3%	3.7µM*	1	7	4.7µM*
COc1cc([N+](=O)[O-])ccc1NC(=S)NC(=O)CC(C)(C)C	7%	2%	8%	-3	6	-18%
COc1cc(N=c2ssnc2Cl)c(OC)cc1Cl	-166%	?	?	-2	-9	29%
COC(=O)c1ccc(OS(=O)(=O)N(C)C)cc1	·	5%	105%	54*	99*	99%
CC(=O)c1ccc(NC(=O)CN(C)S(=O)(=O)c2cnc[nH]2)cc1	·	-3%	·	·	·	·
CN(Cc1cccs1)C(=O)CCCc1c[nH]c2ccccc12	-19%	-1%	77%	46*	73*	42%
Cc1cc(/C=C2/NC(=O)N(Cc3ccccc3F)C2=O)c(C)n1C(C)C	-4%	-33%	10µM*	5	28	?
C=CCn1c(CCn2c3ccccc3c3ccccc32)n[nH]c1=S	-4%	-2%	?	0	-5	?
CCOc1ccc(-n2c(SCC(=O)Nc3cccc(Cl)c3)nc3c(oc4ccccc43)c2=O)cc1	·	-1%	·	·	·	·
Cc1csc(NC(=O)CCSCCc2ccccn2)n1	-7%	13%	9.3µM*	-6	-6	·
